Molecules are shown by their SMILES. Inconclusive results are not listed. Entries that show only a call come without a potency. Active and inactive are the calls of the source. Calls follow the shape of the full dose curve.

We go through three compounds from PubChem BioAssay (NCATS).

A short description of this experiment: Confirmatory qHTS for VERO E6 Cytotoxicity Assay: Counterscreen for SARS-CoV-2 CPE Assay (AID 1508605). Also: nearly all actives have a fitted effect of over 60% in size. The settings on record: cell viability luminescence; series mostly up to 20 µM.
For `CN(C)[C@@H](CCOc1cccc2ccccc12)c1ccccc1`, the Potency entry was “inactive”. In the case of `CN(C)CCOC(c1ccccc1)c1ccc(Br)cc1` (stereo not drawn), the Potency entry was “inactive”.

Take `CN1CCC(=C2c3ccccc3CCc3sccc32)CC1`: the Potency entry was “inactive”.
